Measured values published in PubChem BioAssay (NCATS).
Results filed as inconclusive are left out. The source made the active and inactive calls. Calls follow the shape of the dose curve; as a rule, active = well fitted inhibition curve with a large enough effect; inconclusive = small, poorly fitted or top-dose-only effect; inactive = no such curve, though single readings can be large or run the other way.

assay: qHTS for Inhibitors of ATXN expression: Validation (AID 588378); settings: cell-based ATXN2 expression reporter assay, luminescence; series mostly up to 57.1 µM; activity change, negative = inhibition: at the top concentration; also: nearly all actives have a fitted effect of over 75% in size
Text: Spinocerebellar ataxia type 2 (SCA2) is a multisystem neurodegenerative disease caused by a dominantly-acting mutation leading to expansion of a polyQ domain in the ataxin-2 protein (ATXN2). SCA2 patients develop progressive ataxia and later lose function in other neuronal systems. Prominent parkinsonian signs develop in some patients. Similar to many neurodegenerative disorders, no symptomatic or disease-modifying treatments are known.
The primary objective of project is to identify compounds inhibiting ATXN2 expression and to test them for efficacy in SCA2 mouse models. To this end, in a collaboration between Dr. Daniel Scoles and scientists at NCGC, a cell-based assay adapted to high-throughput screening has been developed to screen the NIH Molecular Libraries Small Molecule Repository (MLSMR).
NIH Chemical Genomics Center [NCGC]
NIH Molecular Libraries Probe Centers Network [MLPCN]
Assay Submitter (PI): Stefan Pulst and Daniel Scoles, University of Utah
4 ul of HEK293-ATXN2-FFLuc cell suspension (TBD cells/microL in phenol-red free DMEM) are dispensed into Greiner white solid bottom 1536-well assay plates, yielding a final well density of TBD cells/well. Plates are incubated for 2 hrs at 37 degrees C in 5% humidified CO2 to allow cell attachment. Compounds are then transferred via Kalypsys pin tool equipped with 1536-pin array (10nl slotted pins, V&P Scientific, San Diego, CA). In addition, duplicate serial dilutions of the control compounds ChemBridge 5553825, a previously identified ATXN2 expression inhibitor, and a known luciferase inhibitor, are pin-transferred. After incubation at 37 degrees C in 5% humidified CO2 for 24 hrs, CellTiter-Fluor reagent (1 ul) (Promega, Madison, WI) is then added and plates are incubated for 30 minutes, before being transferred to a ViewLux high-throughput CCD imager (PerkinElmer), wherein single end-point fluorescence measurements are acquired using the 405 nm excitation/525 nm emission filter set to assess cell viability. Next, Bright-Glo luciferase substrate detection reagent (3 ul) (Promega, Madison, WI) is added to each well and incubated for an additional 5 minutes. Luminescence is then measured on the ViewLux imager equipped with a clear emission filter using a 2 sec exposure.
% is scaled to controls: 0 for no effect and ±100 for the full control effect; potency is read from the fitted curve at half-maximal effect.

Structure (SMILES)	Potency	activity change, negative = inhibition
Clc1ccc2c(c1)N=C(N1CCNCC1)c1ccccc1N2	12.6 µM (active)	
Cn1cnc2c(NCc3ccccc3)nc(NCCO)nc21		10.7% (inactive)
CCN(CC)CCNC(=O)c1ccc(NS(C)(=O)=O)cc1		0.924% (inactive)
COC(=O)C1=CO[C@@H](O)[C@@H]2C(CO)=CC[C@H]12		-28.7% (inactive)
C[N+](C)(C)CCO		0.414% (inactive)
Brc1ccc([C@H]2CN3CCSC3=N2)cc1		-13.9% (inactive)
O=C1NC(=O)/C(=C/c2ccc3c(c2)OC(F)(F)O3)S1		67% (inactive)
Cc1nn(-c2ccccc2)c(C)c1/C=N/N1CCN(Cc2ccccc2)CC1		-4.74% (inactive)
NC(N)=NCCCCN=C(N)N		-14.3% (inactive)
N[C@@H](Cn1ccc(=O)c(O)c1)C(=O)O		-6.38% (inactive)
O=[N+]([O-])c1ccc(-c2nc(-c3ccc(F)cc3)c(-c3ccncc3)[nH]2)cc1		1.59% (inactive)
O=C1NC(c2cccc([N+](=O)[O-])c2)=CCN1c1ccccc1O		5.34% (inactive)
COc1ccccc1N1CCN(CCN2C(=O)CC3(CCCC3)CC2=O)CC1		-8.71% (inactive)
